Hits are enriched below; roughly 2.4% of the tested compounds scored in any of these assays.
POLB inh: blocks human DNA polymerase beta activity; Pol beta primer extension/strand displacement, fluorescence kinetic; Potency, µM (highest dose often 114 µM), without a hit: at the top dose activity change, negative = inhibition, actives largely listed as inhibitors; actives 1.3% (n = 340,000); AID 485314; further: potency means the concentration at half of the fitted maximal effect; on the % scale 0 is the no-effect control and ±100 the full control effect
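10 nM enzyme + cpd, 15 min RT; start with substrate 50 nM final; read 0 min and after 10 min RT. Corrected, normalized data; 4-parameter Hill curve fit.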
Pol iota inh: DNA polymerase iota (human) inhibition; Q9UNA4; Pol iota fluorescent replication assay, 10 min; Potency, µM (highest dose often 115 µM), inactives show at the highest dose activity, negative = inhibition, hits mostly inhibitors; actives 1% (n = 390,000); AID 588590; further: potency means the concentration at half of the fitted maximal effect
Target sequence (Q9UNA4 whole entry, looked up): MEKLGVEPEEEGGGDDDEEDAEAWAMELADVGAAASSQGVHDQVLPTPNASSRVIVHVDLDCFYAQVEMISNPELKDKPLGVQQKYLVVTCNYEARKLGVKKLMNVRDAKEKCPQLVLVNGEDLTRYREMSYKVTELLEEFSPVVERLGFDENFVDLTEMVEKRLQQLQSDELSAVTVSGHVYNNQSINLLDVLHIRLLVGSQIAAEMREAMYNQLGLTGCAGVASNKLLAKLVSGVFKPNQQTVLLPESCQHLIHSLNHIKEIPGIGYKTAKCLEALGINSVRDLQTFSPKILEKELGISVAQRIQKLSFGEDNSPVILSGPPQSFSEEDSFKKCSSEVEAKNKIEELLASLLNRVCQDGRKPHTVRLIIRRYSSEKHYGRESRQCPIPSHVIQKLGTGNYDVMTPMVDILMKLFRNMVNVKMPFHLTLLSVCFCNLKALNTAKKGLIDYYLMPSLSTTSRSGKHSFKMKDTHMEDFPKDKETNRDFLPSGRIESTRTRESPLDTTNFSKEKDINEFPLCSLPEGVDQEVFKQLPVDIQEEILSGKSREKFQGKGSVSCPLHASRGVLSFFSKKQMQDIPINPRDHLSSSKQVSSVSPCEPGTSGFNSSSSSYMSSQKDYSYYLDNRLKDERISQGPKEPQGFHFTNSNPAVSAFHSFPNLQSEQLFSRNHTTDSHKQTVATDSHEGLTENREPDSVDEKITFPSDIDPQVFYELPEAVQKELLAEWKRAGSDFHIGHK
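Fluorescent replication assay read twice, at 0 min and 10 min after adding 50 nM (final) substrate. Enzyme (10 nM) and compounds were first incubated 15 min at room temperature; enzyme-free buffer wells were negative controls.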
FEN1 inh: inhibitors of human flap endonuclease 1. Recombinant FEN1 flap cleavage, fluorescence, 15 min. P39748. Potency, µM (highest dose often 114 µM), for inactives: top-dose activity change, negative = inhibition, most hits filed as inhibitors. actives 0.35% (n = 390,000); further: potency means the concentration at half of the fitted maximal effect; on the % scale 0 is the no-effect control and ±100 the full control effect; nearly all actives have a fitted effect of over 65% in size
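Nuclease activity of 10 nM FEN1 was measured after 15 min of room-temperature exposure to titrated compounds, by adding 50 nM flap substrate and reading plates at 0 and 15 min.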
Pol kappa inh-1: DNA polymerase kappa (human) inhibition; actives 0.53% (n = 400,000); AID 588579; Potency, µM (top dose mostly 107 µM), for the others: top-dose activity, negative = inhibition, actives largely listed as inhibitors; Q9UBT6; purified Pol kappa, fluorescent DNA synthesis assay, 10 min; further: potency means the concentration at half of the fitted maximal effect; on the % scale 0 is the no-effect control and ±100 the full control effect
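Readout: fluorescence, taken kinetically at 0 and 10 min. Conditions: 10 nM Pol kappa, 15 min RT compound preincubation, 50 nM substrate final. Controls: enzyme-free buffer wells.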
Pol eta inh-1: inhibitors of human DNA polymerase eta; recombinant Pol eta, fluorescent DNA replication assay; AID 588591; actives 1.2% (n = 390,000); Q9Y253; Potency, µM (top dose mostly 114 µM), for inactives: top-dose activity change, negative = inhibition, most hits filed as inhibitors; further: potency means the concentration at half of the fitted maximal effect; on the % scale 0 is the no-effect control and ±100 the full control effect
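Fluorescent replication assay: 50 nM final substrate added after a 15 min room-temperature compound preincubation with 10 nM enzyme. Signal taken at 0 min and again at 10 min.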
WRN inhibitor: blocks human WRN helicase | Q14191 | WRN helicase unwinding, fluorescent forked duplex, kinetic | Potency, µM (highest dose often 114 µM), for inactives: at the top dose activity change, negative = inhibition, actives largely listed as inhibitors | actives 0.46% (n = 360,000) | AID 651768; further: potency means the concentration at half of the fitted maximal effect; on the % scale 0 is the no-effect control and ±100 the full control effect; nearly all actives have a fitted effect of over 55% in size
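Kinetic fluorescence helicase assay: unwinding of a quenched forked DNA duplex (100 nM final) with 2 mM ATP final raises red fluorescence (525/598 nm). Compounds sat 15 min at room temperature with 20 nM WRN beforehand.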
PGK validate: blocks T. brucei phosphoglycerate kinase. actives 79% (n = 500). shares compounds with Pol kappa inh-1. Potency, µM (titrated, usually from 57.5 µM), for the others: at the highest dose activity change, negative = inhibition, actives largely listed as inhibitors. TbPGK coupled GAPDH assay, Kinase-Glo luminescence; further: potency means the concentration at half of the fitted maximal effect; on the % scale 0 is the no-effect control and ±100 the full control effect; nearly all actives have a fitted effect of over 65% in size
POLI cherry-pick: Confirm cherry-picked inhibitors of human polymerase iota | actives 77% (n = 1,500) | Potency, µM, hits mostly inhibitors | AID 720496 | shares compounds with Pol kappa inh-1 | Pol iota primer extension, TAMRA/BHQ fluorescence; further: potency means the concentration at half of the fitted maximal effect
GALK inh confirm: confirmation of human galactokinase (GALK) inhibitors. Potency, µM (doses to about 115 µM), without a hit: at the top dose activity, negative = inhibition, usual class: inhibitors. actives 70% (n = 150). purified GALK, Kinase-Glo ATP depletion luminescence. shares compounds with Pol eta inh-1. AID 2015
GALK redox cs: counter-screen for GALK inhibitors: redox cycling H2O2 generation. AID 2035. actives 40% (n = 150). Phenol red-HRP H2O2 redox cycling, absorbance 600 nm. Potency, µM (titrated, usually from 115 µM), inactives show at the highest dose activity change, negative = H2O2 signal, most hits filed as inhibitors. shares compounds with Pol eta inh-1
HEK293 viability: counter-screen for GALK inhibitors: HEK293 cell cytotoxicity; shares compounds with Pol eta inh-1; actives 10% (n = 170); AID 2547; HEK-293 viability, ATP luminescence (CellTiter-Glo), 24/48 h; Potency, µM (top dose mostly 46.1 µM), for inactives: at the highest dose activity change, negative = cytotoxicity, usual class: inhibitors; further: potency means the concentration at half of the fitted maximal effect; on the % scale 0 is the no-effect control and ±100 the full control effect
Pol kappa inh-2: confirmation of human DNA polymerase kappa inhibitors; shares compounds with Pol eta inh-1; purified Pol-kappa, fluorescent strand-displacement substrate; Potency, µM, most hits filed as inhibitors; actives 76% (n = 920); AID 720501; further: potency means the concentration at half of the fitted maximal effect
Pol eta inh-2: Pol eta (human) inhibition, cherry-pick confirmation; shares compounds with Pol eta inh-1; Pol eta primer extension, TAMRA/BHQ fluorescence, 10 min; Potency, µM, usual class: inhibitors; actives 64% (n = 2,600); further: potency means the concentration at half of the fitted maximal effect
* hit, by the source's call; ? = inconclusive; nt = not tested or not shown; [ ] = remark or other dose. The call rests on the fitted dose curve; in most records, active means well fitted curve in the direction sought with a large enough effect; inconclusive means small, poorly fitted or top-dose-only effect, or another doubt; inactive means no such curve, though single readings can be large; an effect the other way counts as inactive or inconclusive.

SMILES	POLB inh	Pol iota inh	FEN1 inh	Pol kappa inh-1	Pol eta inh-1	WRN inhibitor	POLI cherry-pick	Pol eta inh-2	others
CCC(=O)c1ccc2c(c1)N(CCCN1CCN(CCO)CC1)c1ccccc1S2	nt	nt	nt	0%[19.4 µM]	nt	nt	nt	nt
Cn1c(O)c(/C=N/NC(=O)c2cc3ccccc3cc2O)c2ccccc21	?	?	4%	-23%	-20%	-24%	nt	nt
COc1cccc(CNC(=O)c2ccc3nc(-c4ccc(F)cc4)c(-c4ccc(F)cc4)nc3c2)c1	8%	-7%	2%	-12%[60.1 µM]	?	nt	nt	nt
O=C(/C=C/c1ccco1)c1cccnc1	-25%	?	-22%	?	14µM*	?	67*	30*
N#Cc1ccc(CN2CCCC3(CCN(C(=O)c4cnccn4)CC3)C2)cc1	nt	nt	nt	0%[60.1 µM]	nt	nt	nt	nt
CC(=O)c1ccc(NC(=O)CN2C(=O)CCc3cc(S(=O)(=O)N4CCC(C)CC4)ccc32)cc1	35µM*	?	-7%	-10%[60.1 µM]	25µM*	nt	53*	38*	Pol kappa inh-2=?
CCN(CC)c1ccc(/C=C(\C#N)C(=O)c2ccc(Br)cc2)cc1	40µM*	?	?	22µM*	?	28µM*	67*	43*	Pol kappa inh-2=67*
CC(C)(C)n1ncc2c(=O)n(Cc3ccccc3C#N)cnc21	nt	20%	5%	-23%	nt	nt	nt	nt
COc1ccc(Oc2c(OC)cc(NCc3ccc(CN)cc3)c3ncccc23)cc1	nt	nt	nt	nt	3.2µM*	-30%[11.6 µM]	7.5*	15*	Pol kappa inh-2=3*
Cc1ccc(S(=O)(=O)Oc2cccc(/C=N/n3cnnc3)c2)cc1	2%	1%	2%	7%	-11%	0%	nt	nt
C[C@H](NC(=O)[C@@H](N)Cc1ccc(O)cc1)C(=O)NCC(=O)N[C@H]1CSSC[C@@H](C(=O)O)NC(=O)[C@H](CO)NC(=O)[C@H]([C@@H](C)O)NC(=O)[C@H](Cc2ccccc2)NC(=O)[C@H]([C@@H](C)O)NC(=O)[C@H](CCCCN)NC(=O)[C@@H](Cc2c[nH]c3ccccc23)NC(=O)[C@H](Cc2ccccc2)NC(=O)[C@H](Cc2ccccc2)NC(=O)[C@H](CC(N)=O)NC(=O)[C@H](CCCCN)NC1=O	nt	nt	nt	17%[60.1 µM]	nt	nt	nt	nt
C/C(=N\Nc1cccc(C(F)(F)F)c1)c1ccc(O)cc1	-16%	105%	-13%	0%	-15%	-1%	nt	nt
O=C(O)CCN1C(=O)/C(=C\c2cccc(Oc3ccccc3)c2)SC1=S	?	25µM*	?	?	40µM*	?	?	76*
O=C1NC(=S)S/C1=C\C=C\c1ccc([N+](=O)[O-])o1	?	2.2µM*	32µM*	10µM*	2.2µM*	40µM*	2.7*	4.8*	PGK validate=2.6µM*;Pol kappa inh-2=4.7*
Cc1cccc(CNC(=O)c2ccc3nc(Cc4ccccc4)oc3c2)c1	-2%	21%	0%	-8%[60.1 µM]	-25%	nt	nt	nt
Cc1cccc2c(N)c3c(nc12)CCCC3 (tested in a mixture with another compound)	5%	46%	?	4%	-18%	13%	nt	nt
O=C1OC(C(=O)O)Cc2ccccc21 (stereo not drawn)	7%	-10%	-2%	-8%	2%	-6%	nt	nt	GALK inh confirm=-5%;GALK redox cs=1%;HEK293 viability=3%
CCCCOc1ccc(C(=O)N(Cc2ccco2)Cc2ccco2)cc1	22µM*	?	-9%	-37%	32µM*	nt	67*	54*	Pol kappa inh-2=15*
O=C(COC(=O)c1cncc(Br)c1)NCc1ccco1	22µM*	?	-17%	79µM*	10µM*	50µM*	24*	?	Pol kappa inh-2=24*
CCOC(CNc1ncnc2sc(-c3ccccc3)cc12)OCC	4%	4%	?	-9%[60.1 µM]	-11%	1%	nt	nt
O=C(O)Cc1ccc(NC(=O)c2ccc3c(c2)C(=O)N(Cc2ccco2)C3=O)cc1	-7%	11µM*	-26%	?	4µM*	40µM*	60*	24*
O=C1C=C(Nc2ccccc2C(=O)O)c2ccccc2C1=O	?	18µM*	?	-18%	28µM*	-36%[57.1 µM]	67*	38*
Cc1cc(NC(=O)/C=C/c2ccco2)ccc1NC(=O)c1ccccc1	-2%	4%	1%	5%	-11%	-15%	nt	nt
CC(C)CCCC(C)C1CC(=O)C2=C3CCC4CC(O)CCC4(C)C3CCC21C (stereo not drawn)	nt	nt	nt	1%[19.4 µM]	nt	nt	nt	nt
O=C(O)c1cc(-c2ccc(/C=C3\NC(=O)N(c4ccccc4)C3=O)o2)ccc1Cl	22µM*	?	?	45µM*	4µM*	?	34*	15*
Cc1cc(NC(=O)c2cc(-c3ccccn3)nc3c(Cl)cccc23)no1	-26%	-5%	3%	0%	-22%	-31%	nt	nt
COc1ccc(C(=O)N2C(=S)NC(=O)/C2=C\c2ccc(C)cc2)cc1	50µM*	?	?	?	?	50µM*	75*	?
C=CCN1C(=O)/C(=C/c2ccc(OC(C)=O)c(OCC)c2[N+](=O)[O-])SC1=S	?	28%	-20%	?	20µM*	-34%	75*	67*	GALK inh confirm=?;GALK redox cs=42µM*;HEK293 viability=?
O=C(O)C1CCCCC1C(=O)Nc1cccc(Br)c1 (stereo not drawn)	nt	45µM*	-6%	?	13µM*	50µM*	75*	38*	Pol kappa inh-2=19*
Cc1ccc(-c2noc(-c3ccc(NCc4ccco4)c([N+](=O)[O-])c3)n2)cc1	-23%	-15%	0%	-1%	-10%	nt	nt	nt
